Sampled rows, rich in hits. Any-hit rate of the full collection: about 9%.
PLK1 PBD block – PLK1 (human) polo-box domain binding inhibition. P53350. Plk1 PBD binding of FITC phosphopeptide, fluorescence polarization. Potency, µM, usual class: inhibitors. 360,000 tested, 2.8% active; further: series mostly up to about 57 µM; nearly all actives have a fitted effect of over 65% in size
HP1b binding inh – blocks HP1-beta chromodomain binding to methylated histone tails. P83916. AlphaScreen HP1-beta / biotin-H3K9me3 peptide binding. Potency, µM (titrated, usually from 114 µM), actives largely listed as inhibitors. 390,000 tested, 0.56% active. AID 540317; further: nearly all actives have a fitted effect of over 70% in size
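AlphaScreen: HP1-beta (50 nM) preformed 30 min with biotin-H3(1-18)K9me3 peptide (50 nM) in PBS pH 7.4, 0.01% Tween-20. Compound added for 30 min at RT, then streptavidin donor/nickel chelate acceptor beads (10 ug/mL) for 30 min.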
JMJD2A Tudor inh – blocks the human JMJD2A Tudor domain; O75164; AlphaScreen JMJD2A-Tudor / H3K4me3 peptide binding; Potency, µM (highest dose often 114 µM), most hits filed as inhibitors; 390,000 tested, 4.4% active; further: nearly all actives have a fitted effect of over 50% in size
12-LOX inh – blocks human arachidonate 12S-lipoxygenase; Potency, µM (top dose mostly 108 µM), usual class: inhibitors; P18054; 580,000 tested, 1.1% active; AID 1671190; purified 12hLO, xylenol orange hydroperoxide absorbance
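Hydroperoxide product was detected by ferrous iron/xylenol orange as the 573 to 405 nm absorbance ratio. Arachidonic acid at 40 uM (final) was turned over for 30 min at room temperature by 150 nM human 12hLO, pH 7.0 Hepes buffer, after 15 min compound preincubation.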
G9a inh – inhibitors of human histone lysine methyltransferase G9a | Q96KQ7 | G9a H3K9 monomethylation, AlphaScreen, 2 h | Potency, µM (doses to about 102 µM), usual class: inhibitors | 350,000 tested, 8.8% active | AID 504332; further: nearly all actives have a fitted effect of over 75% in size
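Using a bead-based AlphaScreen, monomethylated H3K9 product from 2 h room-temperature reactions (G9a 20 nM, peptide 500 nM, SAM 20 uM) was detected with 0.5 ug/mL rabbit anti-H3K9me1 antibody.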
BAZ2B block – BAZ2B (human) inhibition | Potency, µM (highest dose often 114 µM), most hits filed as inhibitors | 360,000 tested, 4.4% active | AlphaScreen BAZ2B-H3K14Ac peptide displacement | Q9UIF8; further: nearly all actives have a fitted effect of over 60% in size
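AlphaScreen displacement of biotin-H3(5-23)K14Ac peptide (50 nM final) from BAZ2B (50 nM final) in PBS pH 7.4, 0.01% Tween-20; complex preformed 30 min RT, then compounds (top 110 uM) 30 min RT, beads 20 min dark.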
A number is an active result; [ ] = another dose, or the depositor's remark. The call rests on the fitted dose curve; in most records, active means well fitted curve in the direction sought with a large enough effect; inconclusive means small, poorly fitted or top-dose-only effect, or another doubt; inactive means no such curve, though single readings can be large; an effect the other way counts as inactive or inconclusive.

`Nc1cc(C(=O)O)c(N)c2c1C(=O)c1ccccc1C2=O` gave PLK1 PBD block 18.9µM, HP1b binding inh 14.1µM, JMJD2A Tudor inh inconclusive, G9a inh inconclusive and BAZ2B block 14.1µM.
CCC(C(=O)Nc1ccc2c(c1)OCO2)n1nc(-c2ccccc2)ccc1=O (configuration not stated) was read as 12-LOX inh inactive.
O=c1c2ccccc2sc2ccc(NCCCN3CCOCC3)cc12 was read as PLK1 PBD block inactive, HP1b binding inh inactive, JMJD2A Tudor inh inconclusive and 12-LOX inh 14µM.
Screening Cc1cccc(NC(=O)CCc2nc3sc4c(c3c(=O)[nH]2)CCCC4)n1 returned PLK1 PBD block inactive, HP1b binding inh inactive, JMJD2A Tudor inh inconclusive, 12-LOX inh inconclusive, G9a inh inactive and BAZ2B block inconclusive.
`CCCN(C(=O)COC(=O)c1nc2nccc(C)n2n1)C1CCS(=O)(=O)C1` (configuration not stated) gave PLK1 PBD block 24µM, HP1b binding inh inactive, JMJD2A Tudor inh inactive and 12-LOX inh inactive.
For CCOc1ccc(-c2csc(/C(C#N)=C\c3ccc(O)c([N+](=O)[O-])c3)n2)cc1 the results were PLK1 PBD block 18.9µM, HP1b binding inh 35.5µM, JMJD2A Tudor inh 22.4µM, 12-LOX inh inactive, G9a inh inconclusive and BAZ2B block 7.08µM.
`O=C(O)c1ccc(N/N=C/c2ccnc3ccccc23)cc1` gave PLK1 PBD block inactive, HP1b binding inh inactive, JMJD2A Tudor inh inactive, 12-LOX inh inactive, G9a inh inconclusive and BAZ2B block inactive.
Screening CCCC1(C)C(C#N)C(=O)NC(=O)C1C#N (configuration not stated) returned PLK1 PBD block inactive, HP1b binding inh inactive, JMJD2A Tudor inh inactive and 12-LOX inh inactive.
Screening O=C/C(=C\Nc1ccc(Cl)cn1)c1nc2cc(Cl)ccc2o1 returned PLK1 PBD block inactive, HP1b binding inh inactive, JMJD2A Tudor inh inactive, 12-LOX inh inactive, G9a inh inactive and BAZ2B block inactive.
Screening Cc1c(C)c2ccc(Oc3ccc([N+](=O)[O-])cc3C(F)(F)F)c(C)c2oc1=O returned PLK1 PBD block inactive, HP1b binding inh inactive, JMJD2A Tudor inh inactive, 12-LOX inh inactive, G9a inh inactive and BAZ2B block inactive.
Screening O=C(N=C1N=C2C=CC(Br)=CN2Cc2ccccc21)c1ccc([N+](=O)[O-])cc1[N+](=O)[O-] returned PLK1 PBD block inactive, HP1b binding inh inactive, JMJD2A Tudor inh inconclusive, 12-LOX inh inactive, G9a inh 50µM and BAZ2B block inactive.
`CCCc1nc(C(=O)NCc2nc(C)cc(C(F)(F)F)n2)cs1` gave 12-LOX inh inactive.
`OCCNCCCOc1ccc(Cl)cc1Br` gave PLK1 PBD block inactive, HP1b binding inh inactive, JMJD2A Tudor inh inactive, 12-LOX inh inactive, G9a inh inactive and BAZ2B block inactive.
For CCS(=O)(=O)c1ncc(Cl)c(C(=O)Nc2ccccc2OC)n1 the results were PLK1 PBD block inactive, HP1b binding inh inactive, JMJD2A Tudor inh inactive, 12-LOX inh inactive and BAZ2B block inactive.
`O=C1NC(=S)S/C1=C\c1cccc([N+](=O)[O-])c1` gave PLK1 PBD block inactive, HP1b binding inh inactive, JMJD2A Tudor inh inactive and 12-LOX inh inactive.
Screening Cc1ccc(C(=O)Nc2cccc([N+](=O)[O-])c2)cc1S(=O)(=O)Nc1cccc(C(=O)O)c1 returned PLK1 PBD block 15µM, HP1b binding inh inactive, JMJD2A Tudor inh inactive[11.4 µM], 12-LOX inh inactive, G9a inh inconclusive and BAZ2B block inactive.
Screening Cc1ccc(C(c2sc3nc(-c4ccco4)nn3c2O)N2CCOCC2)cc1 (configuration not stated) returned HP1b binding inh inactive, JMJD2A Tudor inh inactive, 12-LOX inh 14µM, G9a inh inactive and BAZ2B block inactive.
For Cc1ccc(NC(=O)c2cc(N3C(=O)C=CC3=O)ccc2Cl)cc1C the results were PLK1 PBD block 5.3µM, HP1b binding inh inconclusive, JMJD2A Tudor inh 10µM, 12-LOX inh 3.5µM, G9a inh 1.6µM and BAZ2B block inconclusive.
OCCN1CCOCCN(CCO)CCOCC1 was read as PLK1 PBD block inactive, HP1b binding inh inactive, JMJD2A Tudor inh 22µM, 12-LOX inh inactive, G9a inh inconclusive and BAZ2B block inactive.
For O=C(c1ccc(Br)cc1)N(c1ccccn1)C1CCCCC1 the results were PLK1 PBD block inactive, HP1b binding inh inactive, JMJD2A Tudor inh inactive, 12-LOX inh inactive, G9a inh inactive[12.7 µM] and BAZ2B block inactive.
Screening Cc1ccc(S(=O)(=O)N(C)/N=C/C=C/c2ccccc2)cc1 returned PLK1 PBD block inactive, HP1b binding inh inactive, JMJD2A Tudor inh inactive, 12-LOX inh inactive, G9a inh 35µM and BAZ2B block inactive.
For c1cncc(-c2cccnc2)c1 the results were PLK1 PBD block inactive, HP1b binding inh inactive, JMJD2A Tudor inh inactive, 12-LOX inh inactive and BAZ2B block 40µM.
Screening COc1ccc2[nH]c(C(=O)NCCCn3ccnc3)cc2c1 returned PLK1 PBD block inactive, HP1b binding inh inactive, JMJD2A Tudor inh inactive, G9a inh 50.1µM and BAZ2B block inactive.
`CCOc1ccccc1NC(=O)c1nc(S(=O)(=O)Cc2ccccc2)ncc1Cl` gave PLK1 PBD block inconclusive, HP1b binding inh inactive, JMJD2A Tudor inh inactive, 12-LOX inh inactive, G9a inh 40µM and BAZ2B block inactive.
`O=c1c2ccccc2nnn1CSc1nc2ccccc2c(=O)n1CCCO` gave PLK1 PBD block inactive, HP1b binding inh inactive, JMJD2A Tudor inh inactive, 12-LOX inh inactive, G9a inh inactive and BAZ2B block inactive.
